Among the data in PubChem BioAssay (NCATS) are Potency and activity change, negative = inhibition values, retold here.

Molecules are shown by their SMILES. Records with an inconclusive call do not appear. A call without a number means that no potency is given here. Activity calls are given as the source filed them. Calls come from the whole dose curve; as a rule, active = well fitted inhibition curve with a large enough effect; inconclusive = small, poorly fitted or top-dose-only effect; inactive = flat fitted curve, though single readings scatter.
Potency is the fitted concentration of half-maximal effect.

The assay is described as follows: qHTS to identify inhibitors of the type 1 interferon - major histocompatibility complex class I in skeletal muscle: primary screen against the NCATS Pharmaceutical Collection (AID 1347407).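 Note: luminescence of HiBiT knocked into endogenous HLA-B as interferon-induced MHC class I level.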 The following applies: human skeletal muscle cells, IFN-b-induced MHC-I HiBiT luminescence, 24 h; series mostly up to 45.9 µM. In short, it runs like this:
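Cells were seeded with 4 ng/ml IFN-beta, incubated 1 h, then dosed with compounds over eight 1:5 steps up to 46 uM final. After 24 h at 37 C, HiBiT lytic reagent was added and luminescence read after 10 min lysis in the dark.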
(Quantitative high-throughput screening tests each substance at several concentrations.)
For `Oc1ccc(Cl)c2cccnc12`, the Potency result was “inactive”.

Consider `NC[C@H]1O[C@H](O[C@H]2[C@H](O[C@@H]3O[C@H](CO)[C@@H](O)[C@H]3O)C(O)[C@H](N)C[C@@H]2N)[C@H](N)[C@@H](O)[C@@H]1O` (some centres undefined), for which the activity change, negative = inhibition was -10.7% [at 9.18 µM] (inactive).

On to `NC(=O)CC[C@@H]1NC(=O)[C@H](Cc2ccccc2)NC(=O)[C@H](Cc2ccc(O)cc2)NC(=O)CCSSC[C@@H](C(=O)N2CCC[C@H]2C(=O)N[C@@H](CCCN=C(N)N)C(=O)NCC(N)=O)NC(=O)[C@H](CC(N)=O)NC1=O`, for which the Potency entry is “inactive”.

Regarding `CN1[C@@H]2CC[C@H]1CC(OC(=O)c1c[nH]c3ccccc13)C2` (some centres undefined), the Potency entry was “inactive”.

Consider `CCC(C(=O)OCCN(CC)CC)c1ccccc1` (centres undefined), for which the Potency entry was “inactive”.

On to `COc1cc(/C=C/C(=O)O[C@H]2CC[C@]34C[C@]35CC[C@]3(C)[C@@H]([C@H](C)CCC=C(C)C)CC[C@@]3(C)[C@@H]5CC[C@H]4C2(C)C)ccc1O`, for which the Potency entry is “inactive”.

As to `NC(=O)C(=O)N/N=C/c1ccc([N+](=O)[O-])o1`, the Potency entry is “inactive”.

In the case of `CN1CCN(CCCN2c3ccccc3Sc3ccc(S(=O)(=O)N(C)C)cc32)CC1`, the Potency result is “inactive”.

In the case of `O=c1ccc2ccccc2o1`, the Potency entry is “inactive”.

Turning to `NC(CO)(CO)CO`, the Potency entry was “inactive”.

Regarding `CCN(CCCc1ccccc1)CCCc1ccccc1`, the Potency entry is “inactive”.

As to `O=C1[C@H]2CCCC[C@H]2C(=O)N1CCCCN1CCN(c2nsc3ccccc23)CC1`, the Potency result was “inactive”.

`Cc1ccnc(NS(=O)(=O)c2ccc(N)cc2)n1`: the Potency result is “inactive”.

`CC(C)=CCC1C(=O)N(c2ccccc2)N(c2ccccc2)C1=O`: the Potency was 18.7 µM (active).

For `NCCC(O)(P(=O)(O)O)P(=O)(O)O`, the Potency entry was “inactive”.

Take `CC(C)(C)CC(C)(C)c1ccc(O)c(Cc2ccc(Cl)cc2Cl)c1`: the Potency entry was “inactive”.

For `CCCC(=O)Nc1ccc(OCC(O)CNC(C)C)c(C(C)=O)c1` (centres undefined), the Potency entry is “inactive”.

Consider `C[C@@H]1C[C@H]2[C@@H]3CCC4=CC(=O)C=C[C@]4(C)[C@@]3(F)[C@@H](O)C[C@]2(C)[C@H]1C(=O)CO`, for which the Potency result is “inactive”.

As to `CCCSS/C(CCO)=C(\C)N(C=O)Cc1cnc(C)nc1N`, the Potency result is “inactive”.

As to `CC(=O)OCC(=O)[C@@]1(O)CC[C@H]2[C@@H]3CCC4=CC(=O)C=C[C@]4(C)[C@H]3[C@@H](O)C[C@@]21C`, the Potency result is “inactive”.

Regarding `O=C(OCC(O)CO)c1ccccc1Nc1ccnc2cc(Cl)ccc12` (centres undefined), the Potency entry is “inactive”.

On to `O=C1OCCN1/N=C/c1ccc([N+](=O)[O-])o1`, for which the Potency entry is “inactive”.

As to `C=CCc1ccc(O)c(OC)c1`, the Potency entry was “inactive”.

As for `Cc1onc(-c2c(Cl)cccc2Cl)c1C(=O)N[C@@H]1C(=O)N2[C@@H]1SC(C)(C)[C@@H]2C(=O)O`, the Potency result was “inactive”.

Regarding `CN(C)CCOc1ccccc1Cc1ccccc1`, the Potency result is “inactive”.

For the molecule `CCN(CCCCOC(=O)c1ccc(OC)c(OC)c1)C(C)Cc1ccc(OC)cc1` (centres undefined), the Potency entry is “inactive”.

In the case of `C[C@@H]1C[C@H]2[C@@H]3C[C@H](F)C4=CC(=O)C(Cl)=C[C@]4(C)[C@@]3(F)[C@@H](O)C[C@]2(C)[C@@]1(O)C(=O)CO`, the Potency result is “inactive”.

In the case of `Cc1c(F)c(N2CCNC(C)C2)cc2c1c(=O)c(C(=O)O)cn2C1CC1` (centres undefined), the Potency entry was “inactive”.

As for `CNC(=O)CN(CCN(CCN(CC(=O)[O-])CC(=O)NC)CC(=O)[O-])CC(=O)[O-].O.[Gd+3]`, the Potency entry was “inactive”.

For `OC[C@H]1O[C@@H](n2cnc3c(=S)nc[nH]c32)[C@H](O)[C@@H]1O`, the Potency result is “inactive”.

For the molecule `NC[C@H]1O[C@H](O[C@H]2[C@H](O)[C@@H](O[C@H]3O[C@H](CO)[C@@H](O)[C@H](N)[C@H]3O)[C@H](N)C[C@@H]2N)[C@H](N)[C@@H](O)[C@@H]1O`, the Potency result was “inactive”.

Consider `O=C(CCN1CCC(c2ccccc2)C1)c1ccc2c(c1)OCCO2` (centres undefined), for which the Potency result was “inactive”.

For the molecule `CCN(CC)C(=O)N1CCN(C)CC1`, the Potency result is “inactive”.

Regarding `CN(C)CCCOc1nn(Cc2ccccc2)c2ccccc12`, the Potency result is “inactive”.
